Screens from PubChem BioAssay.
A selection: hits, their analogues and other compounds. The true share with any hit is near 1.5%.
NOD2-RIPK2 inh: NOD2-RIPK2 binding disruptors in cells, primary screen, fluorescence, CHO cells, BLA complementation; inhibition, % at 4.98 µM; CCF4 ratio; Receptor-interacting serine/threonine-protein kinase 2 (Homo sapiens), O43353; AID 624267, 2012; 360,000 compounds, 0.38% hits; in the data active = inhibition above about 21%;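 also: 0% = vehicle only and 100% = reference blocker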
Beta2AR agonist: beta2AR agonists driving receptor internalization, primary screen, cell-based, FAP fluorogen, flow cytometry; 340,000 compounds, 0.43% hits; response, % (no concentration beside the values); Beta-2 adrenergic receptor (Homo sapiens), P07550; AID 504454, 2011; Am2.2-beta2AR cells;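 active = response above a set limit, near 3 SD of response in nonfluorescent compounds, cut at about 42% in these data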
ABHD5 PLIN5 PPI: ABHD5-PLIN5 interaction inhibitors, primary screen, cell lysate, split luciferase complementation, luminescence; Perilipin-5 (Homo sapiens) + 1-acylglycerol-3-phosphate O-acyltransferase ABHD5 (Homo …; AID 602281, 2012; inhibition, % at 4 µM; Split G. princeps luciferase complementation, 4 h; 360,000 compounds, 0.78% hits;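 active = inhibition above the mean inhibition across every tested compound plus 3 SD, cut at about 22% in these data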;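 also: 0% = DMSO only wells and the 100% control is not disclosed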
TLR4 MyD88 comp: inhibitors of TLR4-MyD88 association in cells, primary screen, cell-based, HeLa CL3-4, BLA complementation, FRET ratio | HeLa CL3-4 TLR4/MyD88 BLA complementation | AID 861, 2007 | 200,000 compounds, 0.18% hits | inhibition, % at 8.4 µM; in the data active = inhibition above about 25%;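 also: 0% = vehicle and 100% = reference inhibitor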
NTR1 agonist: agonists of human NTR1, primary screen, imaging, U2OS cells, beta-arrestin-GFP, high content. Neurotensin receptor type 1 (Homo sapiens), P30989. NTR1-U2OS beta-arrestin-GFP spot imaging, agonist mode. activation, % at 20 µM. 330,000 compounds, 0.17% hits. AID 493036, 2011;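 active = activation at or above 40% of the spot to cytoplasm intensity ratio, with at least 20 cells analyzed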;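 also: 0% = DMSO without peptide and 100% = 100 nM NTR1 peptide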
TLR9-MyD88 block: inhibitors of TLR9-MyD88 association in cells, primary screen, cell-based, CHO, BLA complementation, fluorescence; inhibition, % at 4.98 µM; CCF4 FRET ratio; 340,000 compounds, 0.21% hits; AID 504734, 2011;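 active = inhibition above the mean over all tested compounds plus 3 SD, cut at about 21% in these data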;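 also: 0% = DMSO only wells and 100% = clavulanate BLA inhibitor control wells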
Target sequence (Q99836 whole entry, looked up): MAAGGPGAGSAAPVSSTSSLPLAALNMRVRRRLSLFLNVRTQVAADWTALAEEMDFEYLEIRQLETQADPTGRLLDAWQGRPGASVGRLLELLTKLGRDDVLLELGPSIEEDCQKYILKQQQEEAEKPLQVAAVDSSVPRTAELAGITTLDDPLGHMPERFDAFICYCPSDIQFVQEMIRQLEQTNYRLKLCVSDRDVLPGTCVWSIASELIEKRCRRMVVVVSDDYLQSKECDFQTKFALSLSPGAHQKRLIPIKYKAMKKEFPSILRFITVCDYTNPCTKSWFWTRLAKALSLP
Target sequence (Q9NR96 whole entry, looked up): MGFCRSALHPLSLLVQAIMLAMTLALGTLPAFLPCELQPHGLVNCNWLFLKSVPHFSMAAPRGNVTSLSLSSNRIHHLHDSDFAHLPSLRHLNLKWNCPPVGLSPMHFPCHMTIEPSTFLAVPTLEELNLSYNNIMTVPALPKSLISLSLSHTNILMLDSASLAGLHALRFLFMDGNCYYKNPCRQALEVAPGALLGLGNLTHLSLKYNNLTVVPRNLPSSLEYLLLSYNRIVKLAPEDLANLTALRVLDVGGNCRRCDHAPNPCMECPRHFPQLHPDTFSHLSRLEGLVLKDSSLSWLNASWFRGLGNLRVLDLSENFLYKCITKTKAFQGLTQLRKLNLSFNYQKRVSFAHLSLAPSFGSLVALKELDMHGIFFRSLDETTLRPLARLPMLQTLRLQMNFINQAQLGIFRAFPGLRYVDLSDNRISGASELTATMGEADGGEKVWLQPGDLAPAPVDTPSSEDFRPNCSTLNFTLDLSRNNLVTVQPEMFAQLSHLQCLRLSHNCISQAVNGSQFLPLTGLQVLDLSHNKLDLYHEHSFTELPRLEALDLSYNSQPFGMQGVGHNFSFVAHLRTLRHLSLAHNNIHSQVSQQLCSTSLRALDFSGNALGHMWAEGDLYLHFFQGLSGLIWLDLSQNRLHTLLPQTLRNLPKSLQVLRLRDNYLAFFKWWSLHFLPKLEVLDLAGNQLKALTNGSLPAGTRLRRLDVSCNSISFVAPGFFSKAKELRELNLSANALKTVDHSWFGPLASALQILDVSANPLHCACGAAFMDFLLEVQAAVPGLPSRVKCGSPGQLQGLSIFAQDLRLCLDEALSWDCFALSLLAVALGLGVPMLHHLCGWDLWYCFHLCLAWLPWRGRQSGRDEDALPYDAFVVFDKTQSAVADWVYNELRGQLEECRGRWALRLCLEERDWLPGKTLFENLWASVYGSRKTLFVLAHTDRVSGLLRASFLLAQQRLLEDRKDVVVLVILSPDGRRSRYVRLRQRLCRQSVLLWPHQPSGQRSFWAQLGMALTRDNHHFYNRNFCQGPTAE
B2AR ag CP1: beta2AR agonists via receptor internalization, confirmation, cell-based, FAP fluorogen, flow cytometry, single point, cherry pick 1 | shares compounds with Beta2AR agonist | AID 540358, 2011 | percent response (surface receptor), % at 10 µM | 1,100 compounds, 25% hits | Am2.2-beta2AR cells, FAP surface receptor; active compounds read low;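 active = surface receptor percent response at or below 58%, roughly 3 SD from nonfluorescent compounds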
FAP fluor counter: fluorescence artifact in beta-2AR agonist FAP counterscreen; shares compounds with Beta2AR agonist; calls only at 10 µM; Am2.2 cells, FAP fluorogen flow cytometry; active compounds read low; AID 588765; 1,100 tested, under 10 active;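 active = percent response below a set limit in fluorescence channel 1 and below 50% in channel 8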
Starred values were filed as active, the others as inactive; i = inactive; · = no result given; + = active, no number; ! = not confirmed by another sample.

SMILES | NOD2-RIPK2 inh | Beta2AR agonist | ABHD5 PLIN5 PPI | TLR4 MyD88 comp | NTR1 agonist | TLR9-MyD88 block | B2AR ag CP1 | FAP fluor counter
O=C(NC1CCCC1)C(c1ccccc1)n1c(-c2cccc3ccccc23)nc2ccccc21 (centres undefined) | 0 | · | 5 | · | · | · | · | ·
Cc1c(Cl)cccc1N1C(=O)C(N2C(=O)c3cccc([N+](=O)[O-])c3C2=O)C1c1cccs1 (centres undefined) | 4 | 52* | -2 | -3 | 10 | -3 | 96 | i
CN1CCN(Cc2cc(COCc3ccccc3)c3cccnc3c2O)CC1 | 5 | 28 | 10 | 4 | 11 | 10 | 90 | i
Cc1cc(N2CCN(C(=O)c3ccco3)CC2)n2nc(-c3cccc(Cl)c3)cc2n1 | -9 | 42* | 9 | -10 | 10 | 6 | 109 | i
COc1ccc(C(=O)COc2ccc3ccc(=O)oc3c2)cc1 | -12 | 3 | 0 | · | 0 | 0 | · | ·
Cc1cc2nc(C3CCCCC3)c(Cc3cccc(Cl)c3)n2c(C)c1Br | -7 | · | -2 | · | · | · | · | ·
CS(=O)(=O)Nc1cccc(NC(=O)C2Cc3c(-c4ccccc4)ccnc3O2)c1 (centres undefined) | -7 | · | 3 | · | · | · | · | ·
Cc1cccc(Nc2n[nH]c(C)c2[N+](=O)[O-])c1 | -8 | 64* | 5 | 18 | 0 | -10 | 114 | i
Cc1cccc(S(=O)(=O)Nc2ccc(-c3cn4ccccc4n3)cc2)c1 | -2 | 79* | 8 | 1 | 0 | -10 | 131 | i
O=C(CCn1c(=O)oc2ccccc21)NCCN1CCOCC1 | -12 | -3 | 4 | · | 0 | 0 | · | ·
Cc1ccccc1S(=O)(=O)NC(=O)C1(C)CCN1C(=O)CC1CCCCC1 (centres undefined) | -5 | · | 0 | · | · | · | · | ·
COCCN(C)Cc1nc(C(c2ccccc2)c2ccccc2)no1 | -3 | 9 | -10 | · | 0 | 15 | · | ·
CN(C)c1ccc(-c2noc(C3CCN(S(=O)(=O)c4ccc(C(=O)O)cc4)CC3)n2)cc1 | 2 | 2 | -1 | -4 | 1 | 1 | · | ·
CCCCOc1cccc(C(=O)Nc2ccc(NC(=O)c3ccco3)cc2)c1 | -3 | 69* | -9 | · | -1 | -11 | 35* | i
CCCNC(=O)C1(C)CCCN(C(=O)c2ccc(F)c(Cl)c2)C1 (centres undefined) | -4 | · | -4 | · | · | · | · | ·
N#Cc1cc(-c2ccccc2)nc(Oc2ccc(Cl)cc2)n1 | -11 | 44* | 0 | 0 | 14 | 7 | 50* | i
CCCCCC1CCC(c2n[nH]c(=S)n2C)CC1 (centres undefined) | -8 | -4 | -5 | 3 | 3 | 6 | 110 | i
COc1ccc(C(C)=O)cc1CC(=O)N(Cc1ccccc1)c1ccccc1 | -4 | 45* | -2 | · | -1 | 0 | 58 | i
CCCCCNC(=O)C(c1ccncc1)n1c(=O)c(-c2ccccc2)nc2ccccc21 (centres undefined) | 9 | · | 1 | · | · | · | · | ·
Cc1ccc(NC(=O)C(c2ccc(Cl)cc2)N2CCCCC2)cc1 (centres undefined) | 3 | 47* | 1 | 9 | · | 2 | 36* | i
O=C(OC1CCOC1=O)c1ccccc1C(=O)c1ccc(Cl)c([N+](=O)[O-])c1 (centres undefined) | 14 | 12 | 2 | · | 9 | -5 | · | ·
CCCCCCn1cc(CN2CC(N3CCCCC3)CS2(=O)=O)nn1 (centres undefined) | 2 | · | 5 | · | · | · | · | ·
CC(=O)OCC1=C[C@@H]2OC(=O)C3=CO[C@@H](O[C@@H]4O[C@H](CO)[C@@H](O)[C@H](O)[C@H]4O)[C@H]1[C@@H]32 | 2 | -3 | -2 | · | -2 | -4 | · | ·
CN(C)c1ccc(-c2noc(C3CCN(S(=O)(=O)c4cccc(Cl)c4)CC3)n2)cc1 | -1 | 65* | 0 | -5 | 4 | 6 | 39* | i
N#C/C(=C\c1cccc(O)c1)C(=O)N1CCCCC1 | 1 | 14 | 17 | · | 1 | -6 | · | ·
SMILES | NOD2-RIPK2 inh | Beta2AR agonist | ABHD5 PLIN5 PPI | TLR4 MyD88 comp | NTR1 agonist | TLR9-MyD88 block | B2AR ag CP1 | FAP fluor counter
CCN(Cc1ccccc1)S(=O)(=O)c1cc(C(=O)NC(C)C2CC3CCC2C3)ccc1OC (centres undefined) | -5 | 49* | -3 | -13 | 2 | -3 | 52* | i
Cc1ccc(S(=O)(=O)Nc2ccc(O)c3cccnc23)cc1 | -10 | 9 | -3 | · | 2 | -3 | 104 | i
CC(C)(C)c1cc(C(c2cccnc2)N2CCN(CCO)CC2)cc(C(C)(C)C)c1O (centres undefined) | 8 | 62* | 21 | 8 | 1 | 7 | 57* | i
C(=Cc1c[nH]c2ccccc12)c1nccc2ccccc12 | 3 | -151 | -5 | · | · | 12 | · | ·
CCOC(=O)N1CCN(Cc2c(F)cccc2F)CC1 | -11 | 51* | -7 | 4 | 2 | -7 | 101 | i
CCOC(=O)[C@]12CCCC=C1N(CCC1=CCCCC1)C(=O)[C@H](CC(=O)NCc1cccc3ccccc13)C2 | 1 | · | 2 | · | · | · | · | ·
COc1ccc([C@H]2/C=C\CN(Cc3ccc(N(C)C)cc3)[C@@H](C)C(=O)N2Cc2ccc(F)cc2)cc1 | -4 | 113* | -11 | · | 3 | -1 | 29* | i
N#Cc1c(N2CCCC2)nc(N)c2c(N)nc(N3CCCC3)cc12 | 0 | 46* | -25 | -2 | 1 | -2 | 83 | i
CC(C)NCC(O)c1cc(O)cc(O)c1 (centres undefined) | 0 | 0 | -6 | · | -2 | -14 | 93 | i
CC(Sc1nc(-c2ccccc2)cc(C(F)(F)F)n1)C(=O)N1CCCC1 (centres undefined) | 1 | 54* | -4 | -10 | 3 | -1 | 55* | i
COC(=O)[C@]12CCCCC=C1N(Cc1cccc3ccccc13)C(=O)[C@H](CC(=O)NCC13CC4CC(CC(C4)C1)C3)C2 | -9 | · | 5 | · | · | · | · | ·
CN(C)c1nc(SCc2ccccc2Cl)nc2c1CCCC2 | -5 | 43* | -5 | 2 | 4 | 2 | 131 | i
O=C(Nc1ccc(-c2cccc(F)c2)cc1)C1CCCN(Cc2ccccn2)C1 (centres undefined) | -5 | 0 | -3 | · | 4 | -5 | 110 | i
Cc1ccccc1N=C/C=C1/C=C(c2ccccc2)OC(C)(C)O1 | -3 | 43* | 5 | -4 | 4 | 6 | 85 | i
